# High-throughput results (PubChem)
# TSHR agonist – TSH receptor (human) agonism | P16473 | HEK293-CNG-TSHR cells (CNG channel as cAMP sensor), membrane potential dye, cAMP | Potency, µM (doses to about 57.1 µM), for inactives: top-dose activation, hits mostly activators | 73,000 tested, 0.48% active | AID 926; active = well fitted activation curve with a large enough effect in the main read-out, with a control signal flat, not every such curve was filed as active; inconclusive = small, poorly fitted or top-dose-only effect, or a change in a side signal; inactive = no such curve, though single readings can be large or run the other way; % of control where 0% means no effect;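 also: the control signal comes from parental cells without the receptor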
# Target sequence (P16473 whole entry, looked up): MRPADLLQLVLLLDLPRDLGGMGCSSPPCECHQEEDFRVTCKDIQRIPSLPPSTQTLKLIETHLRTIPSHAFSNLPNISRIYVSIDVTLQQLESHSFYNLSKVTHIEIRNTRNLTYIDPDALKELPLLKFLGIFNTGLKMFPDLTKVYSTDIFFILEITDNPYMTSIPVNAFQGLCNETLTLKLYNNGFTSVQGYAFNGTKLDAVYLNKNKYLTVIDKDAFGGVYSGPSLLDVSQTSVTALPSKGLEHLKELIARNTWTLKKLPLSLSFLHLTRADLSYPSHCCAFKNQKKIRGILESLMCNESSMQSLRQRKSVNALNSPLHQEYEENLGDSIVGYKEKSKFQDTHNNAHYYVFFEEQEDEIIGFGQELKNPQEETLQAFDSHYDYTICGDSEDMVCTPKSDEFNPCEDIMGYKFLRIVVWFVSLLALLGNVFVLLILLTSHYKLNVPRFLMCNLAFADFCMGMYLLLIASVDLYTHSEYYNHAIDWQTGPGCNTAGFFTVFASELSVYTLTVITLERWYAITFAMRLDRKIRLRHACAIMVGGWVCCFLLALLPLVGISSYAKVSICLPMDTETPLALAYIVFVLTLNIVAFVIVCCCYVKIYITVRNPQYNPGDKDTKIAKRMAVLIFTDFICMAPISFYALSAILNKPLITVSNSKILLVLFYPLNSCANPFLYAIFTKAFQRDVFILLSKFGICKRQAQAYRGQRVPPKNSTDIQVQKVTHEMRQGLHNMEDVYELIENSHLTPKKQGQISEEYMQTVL
#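 cAMP rise detected as CNG-channel membrane depolarization by fluorescent dye (emission 590 nm), 30 min after compound, following 60 min dye loading containing 100 uM RO 20-1724 at room temperature. Cells: TSHR/CNG HEK 293, with parental CNG HEK 293 as control.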
# HEK293 cAMP ctrl – raises cAMP in parental HEK293 cells, TSHR agonist counter-screen. Potency, µM (top dose mostly 57.1 µM), without a hit: at the top dose activation, hits mostly activators. AID 938. 73,000 tested, 2.5% active. parental HEK293 CNG cAMP sensor, membrane potential fluorescence; also: % of control where 0% means no effect; nearly all actives have a fitted effect of over 55% in size
#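 Parental HEK 293 cells stably expressing a modified CNG channel (no TSHR) report cAMP rise as membrane depolarization. Membrane potential dye with 100 uM RO 20-1724 was loaded for 60 min at room temperature, then compound added for 30 min; fluorescence read at 590 nm.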
# ERK AVP block – inhibitors of vasopressin-stimulated ERK signaling pathway. HEK293-V1b, vasopressin-stimulated pERK AlphaScreen. Potency, µM (titrated, usually from 57.5 µM), without a hit: at the top dose activity, negative = inhibition, usual class: inhibitors. 72,000 tested, 0.99% active; also: % is scaled to controls: 0 for no effect and ±100 for the full control effect; nearly all actives have a fitted effect of over 55% in size
#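 V1b-HEK293 cells; cpd 30 min 37C; 25 nM vasopressin 5 min; lyse 10 min; AlphaScreen beads 5 hr RT. Normalized to DMSO basal and 25 nM vasopressin; AC50 by Hill fit.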
# CRE Fsk mod – modulators of forskolin-stimulated CRE signaling in CHO cells; CHO CRE-bla reporter (cAMP response element driving beta-lactamase), forskolin EC10, beta-lactamase ratio; Potency, µM (doses to about 38.2 µM), for inactives: at the top dose activity change, negative = inhibition, usual class: activators; 71,000 tested, 2.5% active; active = well fitted activation curve with a large enough effect in the signal ratio, with a control signal flat, not every such curve was filed as active; inconclusive = small, poorly fitted or top-dose-only effect, or effect the other way, or a change in a side signal; the % refers to the signal ratio; also: % of control where 0% means no effect
#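 CRE-bla CHO reporter cells treated with compound titration plus EC10 NKH 477 (water-soluble forskolin), incubated 3 h at 37 °C; CCF4 loading 2 h at room temperature, 460/530 nm emission ratio read, AC50 values derived for positive or negative modulators.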
# Active calls of the source: *; u = inconclusive; x = no result shown; [ ] = remark or other dose. The list is not random: actives were taken first. Their share in the collection is about 6%. Unless noted, calls follow the shape of the dose curve; as a rule, active = well fitted curve in the direction sought with a large enough effect; inconclusive = small, poorly fitted or top-dose-only effect, or another doubt; inactive = no such curve, though single readings can be large; an effect the other way counts as inactive or inconclusive. Potency is read from the fitted curve at half-maximal effect.
SMILES,TSHR agonist,HEK293 cAMP ctrl,ERK AVP block,CRE Fsk mod
CN(C)C=Nc1ncc2c([nH]c3ccccc32)c1C#N,-23%,8%,25µM*,11%
COc1ccc(OCCCC(=O)N2CCCc3ccccc32)cc1,u,16µM*,15%,15%
CCCc1cc2c(n1CCc1ccc(Cl)cc1)C(C)C1CN(C(=O)c3ccccc3)C(C)(C(=O)OC)C21 (centres undefined),u,u,26%,u
Oc1ccc(-c2nc(-c3ccc(F)cc3)c(-c3ccncc3)[nH]2)cc1,u,-40%,7.9µM*,u
Cc1cc(C)n(-c2nncc(-c3ccccc3)n2)n1,-2%,-16%,-25%,27%
COC(=O)/C=C\c1cc(O)ccc1O,-2%,-3%,-23%,10%
CCC(C(=O)C(C)C(O)C(C)CCc1ccc(C)c(O)c1C(=O)O)C1OC(CC)(C2CC[C@@](O)(CC)C(C)O2)CC1C (some centres undefined),x,x,-7%,x
COC(=O)CN=C1OC(=O)N2C(=O)C3=C4C(C[C@H]5C(=O)N(c6ccccc6)C(=O)[C@H]5[C@H]4[C@@]12Cc1ccccc1)[C@H]1C(=O)N(c2ccccc2)C(=O)[C@H]1[C@H]3C (some centres undefined),x,x,8%,x
COc1ccc(-c2nnc(SCc3nnc(-c4ccc(Cl)cc4)o3)n2-c2ccccc2)cc1,u,16µM*,8%,-13%
CC(=O)N(OCc1ccccc1)[C@@H]1c2cc(C#N)ccc2OC(C)(C)[C@H]1O,-3%,-5%,18%,x
CC(c1nnc(SCC(=O)c2c(N)n(C)c(=O)n(C)c2=O)n1-c1ccc(Cl)cc1)N(C)C (centres undefined),-2%,13%,40µM*,1%
CC1(C)CNC(=O)c2sc(N3CCCCC3)nc2C1,u,20µM*,-5%,-2%
Cc1cc(C(=O)CSc2nnc(N)s2)c(C)n1CCc1ccc(Cl)cc1,u,25µM*,24%,-8%
COC(=O)[C@@H]1C[C@H]1[C@@H](NC(=O)Oc1ccc(F)cc1)c1ccccc1,u,10µM*,10%,-21%
CCC1=C2CC[C@H]3C(=O)N(CC(=O)OC)C(=O)[C@H]3[C@H]2[C@@]2(C)C(=NCCc3c[nH]c4ccccc34)OC(=O)N2C1=O,x,x,25%,x
COc1ccccc1N1CCN(Cc2cc(Br)c(O)c3ncccc23)CC1,-12%,0%,u,u
C=CC1=C(C)C2=NC1=CC1=NC(=CC3=NC(=CC4=NC(=C2)C(C)=C4CCC(=O)O)C(CCC(=O)O)=C3C)C(C=C)=C1C.[Zn],u,-30%,10%,u
CCCS(=O)(=O)O,-3%[11.4 µM],5%[11.4 µM],0%[11.5 µM],u
C=CCNc1ncnc2c1[nH]c1ccc(C)cc12,17%,18%,32µM*,14%
CCOc1ccccc1OCc1nn2c(-c3ccc(C)cc3)nnc2s1,u,25µM*,-2%,u
COc1ccc(-c2c3c(=O)n(C)c(=O)n(C)c3c3nnc4ccccc4n23)cc1,-9%,-2%,-6%,-14%
CCOC(=O)c1c(NC(=O)c2nn(CC)cc2Br)sc2c1CCCCC2,7%,-2%,-1%,15%
N#C[C@@H](Cc1ccc(O)c(O)c1)C(=O)N1CCc2ccccc21,-2%,-15%,u,u
Nc1c2ccccc2nc2ccccc12,u,-141%,17%,13µM*
O=C(CSc1nnc(-c2ccc(Cl)s2)o1)N1CCCc2ccccc21,u,4µM*,0%,-17%
SMILES,TSHR agonist,HEK293 cAMP ctrl,ERK AVP block,CRE Fsk mod
CCC(=O)OCC(=O)C1(OC(=O)CC)C(C)CC2C3C(Cl)CC4=CC(=O)C=C[C@@]4(C)C3C(O)C[C@@]21C (some centres undefined),x,x,14%,x
CCOC(=O)c1c(N)sc(C(=O)N2CCCC2)c1C,2%,14%,-26%,u
CCOC(=O)c1c(C)oc2cc(Br)c(O)c(Br)c12,25µM*,11%,-27%,u
CSc1nnc2n(-c3ccccc3)c(=O)c3c4c(sc3n12)CCC4,4%,5%,-27%,2.5µM*
NCCSC[C@H](N)C(=O)O,2%[11.4 µM],7%[11.4 µM],12%[11.5 µM],6%[7.6 µM]
CNC(=O)[C@@H]1O[C@@H](n2cnc3c(NCc4ccc(N)cc4)ncnc32)[C@@H](O)[C@H]1O,u,u,-6%,2%
